USP10 inh: inhibitors of human USP10 deubiquitinase; purified USP10, Ub-rhodamine fluorescence, 60 min; 1.1% of 47,000 active; AID 1645856, 2021; inhibition, % at 20 µM; Ubiquitin carboxyl-terminal hydrolase 10 (Homo sapiens), Q14694
USP17 inh: inhibitors of human USP17 deubiquitinase; AID 1645855, 2021; Ubiquitin carboxyl-terminal hydrolase 17-like protein 5 (Homo sapiens), A8MUK1; 6.5% of 47,000 active; inhibition, % at 50 µM; purified USP17, Ub-rhodamine cleavage fluorescence, 3 h
OTUD3 inh: inhibitors of human OTUD3 deubiquitinase. OTU domain-containing protein 3 (Homo sapiens), Q5T2D3. inhibition, % at 25 µM. 0.7% of 47,000 active. purified OTUD3, Ub-rhodamine fluorescence, 2 h
USP7 block: inhibitors of human USP7 deubiquitinase. Ubiquitin carboxyl-terminal hydrolase 7 (Homo sapiens), Q93009. purified USP7, Ub-rhodamine cleavage fluorescence. inhibition, % at 20 µM. 0.3% of 47,000 active. AID 1645854, 2021
USP8 inh: inhibitors of human USP8 deubiquitinase; 4.2% of 47,000 active; purified USP8, Ub-rhodamine cleavage fluorescence, 30 min; inhibition, % at 20 µM
UCHL1 inh: inhibitors of human UCHL1 deubiquitinase. purified UCHL1, Ub-rhodamine cleavage fluorescence. inhibition, % at 20 µM. 0.2% of 47,000 active. AID 1645859, 2021
* hit, by the source's call; x = not tested or not shown. This is a sample that favours compounds with a hit; in the whole collection about 9.2% have one here. No stated cut-off is given here; in the data, active means inhibition above about 30%; inactive means the rest.

SMILES	USP10 inh	USP17 inh	OTUD3 inh	USP7 block	USP8 inh	UCHL1 inh
O=C(NCc1ccco1)c1ccc2c(c1)N(Cc1cccc(Cl)c1)C(=O)c1ccccc1S2	2	38*	18	15	13	1
c1ccc(-c2cc3c(N4CCc5ccccc5C4)ncnc3s2)cc1	15	30	23	18	53*	4
O=C(c1ccc(N2CCc3ccccc32)s1)N1CCC(N2CCCCC2)CC1	-4	46*	8	3	20	1
Cn1c(=O)c(C2CCCCC2O)nc2c(OCc3ccccc3)nc(N)nc21 (configuration not stated)	-4	42*	5	5	9	1
COc1ccc([C@@H]2CCN(C(=O)Cc3ccc(-n4cnnn4)cc3)C[C@H]2O)cc1	2	4	0	2	7	0
CCCc1nc2sc3c(NCCc4ccc(OC)c(OC)c4)ncnc3c2c2c1CCC2	-6	-23	-28	0	-9	-1
CCN1C(=O)Cc2cc(NS(=O)(=O)c3ccc(OC)cc3)ccc21	2	0	9	1	12	1
COc1ccccc1CNC(=O)CCc1cn(Cc2ccc(Cl)cc2)c2ccccc12	10	32*	12	4	0	5
Cc1nc(NCc2ccc(Cl)cc2)cc(-c2cncc(-c3cccs3)c2)n1	0	35*	-21	x	-1	0
Cn1c(=O)c(C(=O)Nc2cccc(F)c2)c(O)c2ccccc21	0	10	-7	0	0	0
CCc1c(Cl)c(O)c(Cl)c(O)c1C(=O)O[C@H]1C(C)O[C@@H](OC/C2=C\C=C\CC(O)/C(C)=C/C(CC)C(O[C@@H]3OC(C)(C)[C@H](O)C(OC(=O)C(C)C)[C@@H]3O)/C(C)=C/C(C)=C/CC(C(C)O)OC2=O)[C@@H](OC)C1O (some centres not stated)	15	2	32*	2	2	0
CCN1CCCC1CN(Cc1cc2ccc(C)c(C)c2[nH]c1=O)C(=O)NCc1ccccc1 (configuration not stated)	-6	7	-52	-11	-18	-15
CCOC(=O)Cc1cc(=O)n2[nH]c(C)c(-c3ccc(Cl)cc3)c2n1	6	-8	1	7	-126	0
Cc1cnc(NC(=O)c2cc3c(C)nn(Cc4ccccc4Cl)c3s2)s1	13	-5	-49	-26	56*	4
CCOC(=O)Cc1cc(=O)n2[nH]c(-c3ccc(C)cc3)cc2n1	-3	31*	5	-2	-25	-16
O=S(=O)(N1CCCC1)N1C[C@@H](c2ccccc2)[C@H](c2ccn[nH]2)C1	-3	-1	0	0	0	-1
NC(=O)c1cccc(NC(=O)c2ccc(F)cc2F)c1	4	13	12	2	17	1
O=C(NCc1ccc(F)cc1)c1ccc(N2CCCC2)nn1	1	33*	7	2	-1	0
O=C(Nc1ccc(S(=O)(=O)NC2=NCCCCC2)cc1)c1ccccc1	0	0	-15	-4	-5	-3
Nc1cc(-c2cn[nH]c2C2CCN(C(=O)c3cccc4cccnc34)C2)ccn1 (configuration not stated)	-1	12	8	2	8	0
COc1cccc(CNS(=O)(=O)c2ccc3[nH]c(=O)[nH]c3c2)c1	5	8	18	1	14	4
CN(C)c1ccc(NC(=O)COC(=O)C2(c3ccc(F)cc3)CCCC2)cc1	2	x	-10	5	72*	5
c1ccc2cc(Sc3ncnc4c3oc3ccccc34)ccc2c1	2	5	2	1	11	0
COCCNC(=O)Cn1c([C@@H]2CCCO2)cc2cccnc21	0	-19	-5	1	-46	-3
O=C(CSc1ccc(N2CCOCC2)nn1)Nc1ccc(Cl)cc1	-3	-4	-12	-5	-5	0
SMILES	USP10 inh	USP17 inh	OTUD3 inh	USP7 block	USP8 inh	UCHL1 inh
O=C(Cc1ccc(-n2c(=O)c3ccccc3n(CC(=O)Nc3ccc(F)cc3F)c2=O)cc1)NCc1ccco1	-8	-23	-14	-2	15	-4
Cc1nnc2c(NC(=O)c3cc(F)ccc3F)cccn12	-1	14	10	1	15	3
COc1ccccc1C1CNCCN1C(=O)c1cccc2ncccc12 (configuration not stated)	-6	-52	-27	-6	-27	-11
O=C(NC1CCCC1)C1CCN(c2cnc(N3CCCC3)nc2)CC1	1	-4	-3	4	-6	0
COc1ccc(S(=O)(=O)c2c(C)c(C)n(C(C)C)c2NC(=O)c2ccccc2F)cc1	0	31*	-10	3	-32	1
Cc1cccc(NC(=O)CNc2nc(Nc3ccccc3)nc(Nc3ccccc3)n2)c1	8	x	13	14	14	12
Cc1c(CNCc2ccc(F)cc2)c(C(=O)O)c(C)n1-c1ccccc1	-8	-8	-34	-10	43*	-7
COc1cc(-c2nc(C(N)=O)c3[nH]c(=O)n(-c4ccccc4)c3n2)ccc1O	-9	26	13	-10	23	-16
CCc1noc(-c2ccc(OCC(=O)Nc3cc(C)cc(C)c3)cc2)n1	4	25	0	3	0	4
CCCCNc1ncnc2c1sc1nc(CCCC)c3c(c12)CC(C)(C)OC3	5	45*	2	2	7	0
Cc1cc(C)cc(NC(=O)NCC(O)COc2ccc([N+](=O)[O-])cc2)c1 (configuration not stated)	5	32*	2	-1	-104	4
Cc1cc(CNC(=O)c2cc3ccccc3oc2=O)nn1C	1	-7	0	0	4	0
COc1ccc(CCNC(=O)c2noc3c2CCc2sccc2-3)cc1OC	5	52*	-7	3	17	6
c1coc(-c2cc3nc(NCc4ccc5c(c4)OCO5)ccn3n2)c1	-5	4	-1	11	58*	0
O=C(Nc1cc(=O)[nH]c2nc(COc3ccccc3)nn12)c1ccccc1	0	-104	-6	6	-11	-2
COc1ccccc1-c1nc(SCc2ccccn2)n[nH]1	-2	-9	0	-2	-14	1
COC(=O)c1ccccc1NC(=O)C1CCCN(c2nnc(-n3cccc3)s2)C1 (configuration not stated)	15	x	28	10	40*	8
COc1ccccc1NC(=O)c1nn(-c2cccc(F)c2)c(OC)cc1=O	3	46*	9	7	17	5
COc1ccc(CCNC(=O)CSc2cc(=O)n(C)c3cc(Cl)ccc23)cc1OC	-1	38*	4	-1	-1	0
O=C(CCc1nc2cccnc2n1Cc1ccccc1)NCCc1ccc(Cl)cc1	-2	-7	-15	-28	-7	-5
